APP 5UTR inh: inhibitors of APP translation via 5'UTR reporter, primary screen, APP 5'UTR luciferase, SH-SY5Y cells; SH-SY5Y APP 5'UTR-luciferase reporter, luminescence; inhibition, % at 2 µM; 0.82% of 190,000 active;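 active = inhibition above a set limit, derived from the sample mean plus 3 SD, cut at about 45% in these data; inconclusive = one replicate passes the limit while the other fails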
KLF5 inhibitor: KLF5 expression inhibitors, primary screen, DLD-1 cells, luminescence. DLD-1 KLF5 promoter-luciferase reporter. AID 1700, 2009. 0.23% of 290,000 active. inhibition, % at 5 µM;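 active = inhibition above a per-plate limit of that plate's mean compound inhibition plus 3 SD, cut at about 60% in these data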;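 also: 0% = DMSO wells and 100% = LY294002 at 200 µM; higher means less KLF5 promoter-driven luciferase light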
aSyn 5UTR inh: MLPCN primary screen, SNCA 5' untranslated region; alpha-synuclein 5'UTR reporter, inhibitor activity; inhibition, % (tested at 7.5 µM); 0.82% of 300,000 active; AID 1813, 2009; in the data active = inhibition above about 60%; inconclusive = no clear call, values can overlap the other calls;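 also: H4 neuroglioblastoma cells stably carrying SNCA 5'UTR luciferase fusion; 0% = DMSO wells and 100% = positive control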
BaF3 tox: parental Ba/F3 cell viability inhibition, counter-screen for JAK2V617F inhibitor project, murine pro-B, CellTiter-Glo luminescence. CellTiter-Glo ATP luminescence. inhibition, % at 5.6 µM. 1.1% of 220,000 active;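 active = inhibition above a per-campaign cutoff, the mean inhibition of all tested compounds plus 3 SD, cut at about 27% in these data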;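 also: 0% = DMSO wells and 100% = JAK Inhibitor I control wells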
IEC-6 tox: cytotoxicity in IEC-6 intestinal epithelial cells, primary screen, cytotoxicity control for KLF5 inhibitor project, cell-based, luminescence | IEC-6 cytotoxicity, luminescence viability | inhibition, % at 5 µM | 0.78% of 290,000 active | AID 1825, 2009; in the data active = inhibition above about 22%;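 also: 0% = plate median of test compound wells and 100% = cytotoxic reference compound wells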
Ba/F3 V617F tox: reduced viability of JAK2V617F-dependent Ba/F3 cells, primary screen, JAK2V617F inhibitor project, cell-based, Ba/F3 EpoR-JAK2V617F, luminescence; ATP luminescence; inhibition, % at 5.6 µM; 1.1% of 220,000 active; AID 1446, 2008;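 active = inhibition above the campaign mean plus 3 SD over all tested compounds, cut at about 24% in these data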;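 also: cytokine-independent growth of Ba/F3 cells driven by EpoR plus mutant JAK2; 0% = DMSO-treated cells and 100% = JAK inhibitor I control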
Starred values were filed as active, the others as inactive; u = inconclusive; x = not tested or not shown. Shown are actives, neighbours in structure and some others; about 2.2% of the full set was active somewhere.

SMILES	APP 5UTR inh	KLF5 inhibitor	aSyn 5UTR inh	BaF3 tox	IEC-6 tox	Ba/F3 V617F tox
O=C(N/N=C/c1ccccc1)c1ccco1	x	-109	-107	1	3	-1
N#Cc1cc(N)c(Nc2ccccc2)cc1C#N	-5	17	33	37*	16	15
COc1cc(/C=C2\COC/C(=C\c3cc(OC)c(OC)c(OC)c3)C2=O)cc(OC)c1OC	x	2	103*	105*	4	99*
COC1CCCN(C(=O)c2ccc(OC3CCN(S(=O)(=O)N(C)C)CC3)cc2)C1 (configuration not stated)	x	-2	-1	x	3	x
CCN(CC)c1ccc(C2=NNC(=O)CC2C)cc1[N+](=O)[O-] (configuration not stated)	-10	-30	98*	3	-1	6
O=C1c2cccnc2C(Nc2ccccc2Br)N1Cc1ccco1 (configuration not stated)	2	-5	4	0	1	2
NCCCn1c(C(=O)c2cc(Cl)c(N)c(Cl)c2)c2ccc([N+](=O)[O-])cc2[n+]1[O-]	x	x	100*	x	x	x
CC(C)Cc1ccc(C(C)C(=O)Nc2ccccc2O)cc1 (configuration not stated)	x	5	-4	38*	-2	11
COC(=O)c1[nH]c2cccc(OC)c2c1NC(=O)C(C)N1CCC(C)CC1 (configuration not stated)	66*	-6	13	3	3	-1
CC(C)N1CCc2c(sc(N)c2C#N)C1	x	x	-3	x	x	x
COC(=O)c1c(C)[nH]c(C(=O)N2CCN(c3ccc(OC)cc3)CC2)c1C	7	-34	-43	9	-1	1
COc1ccc(C(=O)NN(C)c2nc(-c3ccccc3)nnc2C(F)(F)F)cc1	11	1	-9	12	-3	4
Cc1cc(C)n(-c2cc(Cl)cc(Cl)c2)c(=O)c1C#N	8	1	13	6	3	2
CC12C(=O)N(c3cccc(OC(=O)c4ccco4)c3)C(=O)C1C1c3ccccc3C2c2ccccc21 (configuration not stated)	52*	-16	21	4	-2	-3
COc1cc(C(=O)O/N=C(\N)Cc2ccc([N+](=O)[O-])cc2)cc(OC)c1OC	x	1	81*	1	12	-1
CCOc1cc(/C=C2/NC(=O)N(Cc3ccccc3F)C2=O)ccc1O	25	-19	-5	72*	3	95*
COc1ccccc1N1CCN(C2CC(=O)N(c3ccc(F)cc3)C2=O)CC1 (configuration not stated)	x	9	12	x	14	x
O=C(c1ccccc1)c1cc([N+](=O)[O-])ccc1N1CCCC1	-12	-6	15	-1	8	-3
COc1ccc(N2C(=O)CCC(C(=O)O)C2c2ccc(F)cc2)cc1 (configuration not stated)	-14	-3	-1	7	1	2
COc1ccc(OC)c(/C=N/NC(=O)c2[nH]nc3c2CCc2ccccc2-3)c1	6	7	-8	6	-10	-2
COC(=O)c1ccc2c(c1)C(C)(C)C(/C=C/c1ccc(O)cc1)=[N+]2C	-10	-12	119*	29*	4	7
CCOC(=O)c1c(C)[nH]c(C(=O)COC(=O)c2ccc(O)cc2)c1C	x	4	8	40*	8	39*
COc1ccc(C)c2sc(N(CCCN(C)C)C(=O)c3ccc(S(=O)(=O)N4CCc5ccccc5C4)cc3)nc12	x	x	91*	x	x	x
ClC1(Cl)CC1CSc1nnc(-c2ccncc2)o1 (configuration not stated)	x	-48	-66	x	2	x
CC(=O)Nc1ccc(S(=O)(=O)n2cnc3cc(C)c(C)cc32)cc1	6	-16	-1	29*	1	5
SMILES	APP 5UTR inh	KLF5 inhibitor	aSyn 5UTR inh	BaF3 tox	IEC-6 tox	Ba/F3 V617F tox
CCC(C)[C@H](NC(=O)[C@@H]1CSC2c3ccccc3C(=O)N21)C(=O)NCc1ccco1 (some centres not stated)	x	-6	-17	x	4	x
COc1cc(C(=O)O/N=C2/C=C(C)C(=O)C=C2C)cc(OC)c1OC	-5	-26	-16	1	-6	-4
COc1ccc(O)c(/C=N/NC(=O)c2ccc(OCc3cccc(Br)c3)cc2)c1	66*	-43	82*	3	-1	-2
CNc1cc(-n2nc(C)cc2-c2ccccc2)ncn1	-6	-18	27	2	7	-2
O=C(c1c[nH]c(C(=O)N2CCN(c3ccccc3F)CC2)c1)c1cccc(Cl)c1Cl	57*	-17	43	12	-4	1
COc1ccc(OC)c(NC(=O)c2ccc(NC3=NC4CS(=O)(=O)CC4S3)cc2)c1 (configuration not stated)	x	-26	-12	x	1	x
OC1(c2ccccn2)COc2ccccc2O1 (configuration not stated)	x	-30	-28	0	-3	-5
Cc1oc2c(c1C(=O)c1ccccc1)C(=O)C(=O)c1ccccc1-2	-92	-103	127*	-3	2	5
COC(CNC(=O)C(=O)NCC1OCCN1S(=O)(=O)c1ccccc1)OC (configuration not stated)	x	-33	-7	x	2	x
CCN(CC1COc2ccccc2O1)C(=S)Nc1ccc(F)cc1 (configuration not stated)	-9	-25	6	31*	-8	34*
c1ccc2c(c1)OCC(CNc1ncnc3sccc13)O2 (configuration not stated)	4	-14	-13	62*	17	60*
Cc1cc(-c2ccc(N3CCOCC3)cc2)nc2ccccc12	-90	-46	-307	8	12	3
Cc1cc(C(=O)NCC23CC4CC(CC(C4)C2)C3)c(C)o1	-12	-10	-3	6	1	1
O=C(COC(=O)c1cccnc1Cl)c1ccc(OC(F)F)cc1	-6	4	-6	4	-7	0
CN(Cc1ccccc1)C(=O)COC(=O)CNS(=O)(=O)c1ccc2ccccc2c1	x	x	5	x	x	x
O=C(N1CCN(c2ccccn2)CC1)N1c2ccccc2Sc2ccccc21	94*	19	3	76*	17	71*
CCOc1ccc(N2CC(=O)N(c3ccc(OCC)cc3)CC2=O)cc1	3	17	9	93*	0	-1
O=C(/C=C/c1ccccc1)NC(=S)NNC(=O)c1cnccn1	x	-17	87*	7	-2	-3
O=C(c1ccc(CNS(=O)(=O)c2cccc(Cl)c2)cc1)N1CCCCC1	x	-8	4	x	0	x
COC(=O)c1c(C)[nH]c(-c2csc(N)n2)c1C	12	-3	-6	51*	2	17
CCCC1COC(Cn2cncn2)(c2ccc(C)cc2)O1 (configuration not stated)	9	-5	11	4	1	2
Cc1ccccc1N=Nc1ccc(O)c2ncccc12	77*	-6	u	1	-2	3
N#Cc1c(NC(=O)CCCC(=O)O)sc2c1CCCCC2	46*	-37	90*	0	-5	-4

From PubChem BioAssay
